# PTK2B oligo ant: blocks oligomerization of human Pyk2 in cells | AID 1347419 | Q14289 | Q293 cells, Pyk2 FERM NanoBiT luminescence; stronger effect = lower value | 99,000 tested, 0.83% active | z-score (the deposit names both 25 µM and 10 µM);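 active = Z-score of -3 or lower, scaled per plate to the spread of control and sample wells; inactive = z-score above -3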;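 also: negative z-score means lost luminescence so less FERM oligomerization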
# Target sequence (Q14289 whole entry, looked up): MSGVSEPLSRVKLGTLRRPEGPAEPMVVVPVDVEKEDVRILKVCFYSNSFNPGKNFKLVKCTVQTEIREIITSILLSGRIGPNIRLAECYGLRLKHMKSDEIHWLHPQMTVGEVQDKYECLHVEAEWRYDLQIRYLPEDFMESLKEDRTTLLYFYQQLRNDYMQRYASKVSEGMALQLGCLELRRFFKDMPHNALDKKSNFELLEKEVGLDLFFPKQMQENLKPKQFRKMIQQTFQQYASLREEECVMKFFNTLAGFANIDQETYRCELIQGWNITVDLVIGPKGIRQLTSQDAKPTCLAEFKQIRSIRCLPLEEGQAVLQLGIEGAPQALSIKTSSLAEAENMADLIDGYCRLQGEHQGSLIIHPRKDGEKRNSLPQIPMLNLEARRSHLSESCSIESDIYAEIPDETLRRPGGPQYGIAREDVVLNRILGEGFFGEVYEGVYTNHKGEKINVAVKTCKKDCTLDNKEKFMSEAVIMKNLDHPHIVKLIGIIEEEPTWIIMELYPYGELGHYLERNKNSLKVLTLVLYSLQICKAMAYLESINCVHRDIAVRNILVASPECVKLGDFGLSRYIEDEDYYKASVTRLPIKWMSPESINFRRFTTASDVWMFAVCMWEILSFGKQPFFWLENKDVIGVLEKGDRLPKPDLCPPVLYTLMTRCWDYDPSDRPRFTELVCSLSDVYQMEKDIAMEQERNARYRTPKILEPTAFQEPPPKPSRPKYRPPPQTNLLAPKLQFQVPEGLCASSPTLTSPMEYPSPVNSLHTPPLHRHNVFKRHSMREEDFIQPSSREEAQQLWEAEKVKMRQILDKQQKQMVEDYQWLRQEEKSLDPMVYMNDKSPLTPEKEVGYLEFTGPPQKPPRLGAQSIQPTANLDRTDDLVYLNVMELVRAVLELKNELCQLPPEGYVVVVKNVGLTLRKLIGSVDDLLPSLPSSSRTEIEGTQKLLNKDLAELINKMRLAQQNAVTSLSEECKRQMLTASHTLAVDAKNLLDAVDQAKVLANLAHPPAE
# CYP2C19 act: cytochrome P450 2C19 (human) activation; P33261; recombinant CYP2C19, luciferin-H EGE luminescence; stronger effect = higher value; 0 = fully inhibited enzyme, 1 = untreated enzyme; activation factor at 5 µM; 96,000 tested, under 10 active; AID 1025;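 active = activation factor of at least 2 at 5 µM in the primary screen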;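 also: 0 = wells with 2.5 mM tranylcypromine and 1 = vehicle-only wells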
# CYP2C19 inhib: inhibitors of human CYP2C19; CYP2C19 Supersomes, luciferin-H EGE luminescence, 30 min; inhibition, % at 5 µM; 96,000 tested, 21% active;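 active = CYP2C19 inhibition above a set limit at 5 µM in the primary screen, cut at about 50% in these data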;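 also: plate controls were negative control wells for no effect and 2.5 mM tranylcypromine positive control for full effect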
# CYP2C9 activ: CYP2C9 (human) activation; P11712; recombinant CYP2C9, luciferin-H conversion, luminescence; stronger effect = higher value; factor 1 = untreated enzyme, 0 = blocked; AID 1024; 96,000 tested, 1.4% active; activation factor at 5 µM;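 active = activation factor of 2 or more for CYP2C9 at a 5 µM dose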;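 also: 0 = sulfaphenazole-blocked wells and 1 = vehicle-only wells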
# CYP2C9 inhib: human CYP2C9 inhibition. P11712. CYP2C9 Supersomes, luciferin-H conversion, luminescence. inhibition, % at 5 µM. 96,000 tested, 20% active. AID 777;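 active = blocking of liver enzyme CYP2C9 beyond about 50% at 5 µM, limit read from the data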
# Active calls of the source: *; / = no result shown. Rows were chosen to be rich in hits. Some 28% of all compounds tested hit in one or more screens of this group.
SMILES,PTK2B oligo ant,CYP2C19 act,CYP2C19 inhib,CYP2C9 activ,CYP2C9 inhib
O=c1c2[nH]c3ccccc3c2ncn1CCC1=CCCCC1,0.67,0.3,67*,0.7,34
CC(=O)c1cccc(NS(=O)(=O)c2ccc(N/C=C\C(=O)c3ccc(C)cc3)cc2)c1,-0.24,0.8,15,0.4,65*
COc1ccc(N2CCN(Cc3nc(N)nc(Nc4ccccc4OC)n3)CC2)cc1,-0.18,0.8,18,0.8,18
CCOC(=O)C1=C(C)Nc2sc(C(=O)c3ccc(F)cc3)c(N)c2C1c1ccc(C(=O)OC)cc1 (stereo not drawn),0.06,/,/,/,/
NC(=O)C1CCN(C2=C(Cl)C(=O)c3ccccc3C2=O)CC1,0.28,0.8,17,0.9,12
COc1ccc(OCC(=O)Nc2ccc(C)cc2)cc1,2.7,0.2,82*,0.5,52*
O=c1c2cnn(-c3ccccc3Cl)c2ncn1Cc1cccnc1,1.1,0.5,53*,0.9,10
Cc1cccc(-n2nnnc2SCc2csc(-c3ccccc3)n2)c1,-1.8,/,/,/,/
Cc1ccccc1C(=O)Oc1ccc(Br)cc1C(=S)N1CCCC1,-1.5,0.5,52*,0.6,41
COc1ccc(N2CCN(C(=O)c3ccc(NS(=O)(=O)c4ccc(F)c(F)c4)cc3)CC2)cc1,0.39,0.8,24,0.1,93*
Cn1c(SCC(=O)Nc2nc3c(s2)CCCC3)nnc1-c1ccccc1,-0.71,0.7,33,0.6,42
Cn1ncc(C#N)c1NC(=O)c1nn2cccnc2c1Cl,0.97,1.1,-11,1,4
CCOc1ccc(S(=O)(=O)Nc2nc3ccc(OC)cc3s2)cc1,-1.2,0.2,82*,0,99*
COc1ccccc1C(=O)N/C(=C/c1ccc(Br)cc1)C(=O)NCC(=O)O,0.51,0.6,37,0.7,26
O=C(NCc1ccc(OC(F)(F)F)cc1)C1CC(c2c(Cl)cccc2Cl)=NO1 (stereo not drawn),/,0.1,87*,0.5,48
CCOc1cc(CNc2ccc(Br)cc2)cc(Br)c1OCC(=O)NC(C)(C)C,-1.3,0.8,21,0.1,89*
CCc1ccc(C(=O)Cn2ncc(Cl)c(Cl)c2=O)cc1,0.71,0.9,10,0.9,5
Cc1ccc(-n2nnnc2SCC(=O)Nc2cccc(NC(=O)c3ccco3)c2)cc1C,-0.27,0.5,50*,0.8,19
CCN1CCN(c2cc(=O)n(-c3cc(Cl)ccc3C)c(=O)[nH]2)CC1,1.1,0.8,20,0.4,60*
COC(=O)c1ccc(CSc2nnc3ccccn23)o1,1.3,0.5,52*,0.9,7
c1ccc(Oc2nc(Oc3ccccc3)nc(N3CCOCC3)n2)cc1,-2.1,0.4,60*,0.5,49
COc1ccc(NC(=O)CN(c2ccc(C(C)C)cc2)S(=O)(=O)c2c(C)noc2C)cc1OC,/,0.5,52*,1,2
CCCCC1CC1C(=O)Nc1ncc2c(n1)CC(C)(C)CC2=O (stereo not drawn),0.02,0.9,14,0.8,19
Cc1noc(/C=C/N(C)C)c1S(=O)(=O)N1CCCC(C(=O)NCc2ccc(Cl)cc2)C1 (stereo not drawn),-0.08,0.5,50,0.2,77*
Cc1ccc(C)c(Nc2nc3nonc3nc2N2CCOCC2)c1,0.7,0.9,12,0.9,8
SMILES,PTK2B oligo ant,CYP2C19 act,CYP2C19 inhib,CYP2C9 activ,CYP2C9 inhib
COC(=O)c1ccccc1NC(=O)CSc1nnc(-c2cccc(NC(C)=O)c2)n1C,-0.38,0.1,94*,0.6,39
CCC(CC)C(=O)NCCc1ccc(F)cc1,0.33,0.7,27,0.9,15
CCc1nnc(NC(=O)CSc2nnc(COc3ccccc3)n2Cc2ccccc2)s1,2.5,/,/,/,/
COC(=O)Cc1cc(=O)n2[nH]c(C)nc2n1,0.21,1.2,-20,1.2,-23
COc1ccc2c(=O)c(-c3ccccc3)c(C)oc2c1,0,0.8,19,0.9,12
O=C(NCCCN1CCCC1=O)c1ccc(CNS(=O)(=O)c2ccc(F)cc2)cc1,0.77,1.1,-10,1,-5
Cc1nn(CC(=O)Nc2ccccc2)c(=O)c2ccccc12,0.79,0.3,73*,0.6,38
CO/C([O-])=N/c1c[n+](-c2ccc(Cl)cc2)no1,0.14,0.8,18,0.9,10
CCC(=O)Nc1ccccc1C(=O)OCc1ccc(C(=O)c2ccccc2)cc1,-0.57,0.6,42,0.4,62*
COc1ccc(NC(=O)COC(=O)CCCc2c[nH]c3ccccc23)cc1,2,0.2,84*,0.2,81*
CCn1c(SCC(=O)N/N=C/c2ccc(C)o2)nnc1-c1ccccc1,-1,0.7,26,1,2
O=C(COC(=O)C1=COCCO1)Nc1ccc2c(c1)OCO2,1.6,1.1,-6,1.1,-6
COC(=O)c1ccccc1Nc1ccccc1,0.12,1.1,-9,1,2
CCSc1nnc(N)s1,-0.13,0.9,9,0.9,14
Cc1occc1-c1nnc(SCc2nc3ccccc3c(=O)n2CC#N)n1C,1.6,1.1,-7,1.1,-8
Fc1ccc(CN2CCN(c3ncccn3)CC2)cc1,-0.29,0.4,57*,0.9,13
Cc1ccc(/C(O)=C2\C(=O)C(=O)N(CC(C)O)C2c2ccc(N(C)C)cc2)cc1 (stereo not drawn),1.8,0.8,18,1.1,-6
Cn1c(C(=O)NCc2ccccc2)cc2oc3ccccc3c21,-1.5,0.5,52*,0.1,91*
CN(NS(=O)(=O)c1ccccc1)c1nc2ccccc2nc1C(F)(F)F,-0.85,0,99*,0.1,90*
Cc1nc(N2CCN(Cc3ccccc3)CC2)nc2c1C(=O)CC(C)C2 (stereo not drawn),1.5,0.4,61*,0.2,77*
CN=C(Nc1cc(C)nn1-c1ccccc1)c1ccc(F)cc1,0.01,0.1,92*,0.5,45
CC(C)=CC(=O)NCCc1ccccc1,0.55,0.7,32,1,3
CCOc1ccccc1NC(=O)CSc1nnc(-c2ccccn2)n1Cc1ccco1,-1,0.3,72*,0.2,79*
COc1ccc(/C=C(/C#N)C(=O)Nc2ccc(C)cc2C)cc1C(=O)O,-1.5,1.1,-14,1.2,-18
Cc1ccc(OCCCC(=O)Nc2nncs2)cc1,0.76,0.1,88*,0.3,74*
CSc1nc2ncc3c(n2n1)CC1c2ccccc2CCN1C3=O (stereo not drawn),-0.43,0.3,72*,0.5,55*
Cc1ccc2c(c1)cc(CN(Cc1cccs1)C(=O)c1ccco1)c1nnnn12,-3,0.9,5,0.8,18
CCC(CC)C(=O)Nc1ccc(C)c(O)c1,-0.4,1,2,0.9,6

# Screening data: PubChem BioAssay, Sanford-Burnham Center for Chemical Genomics
